# Data taken from PubChem BioAssay.
# Active and inactive are the calls of the source.
# How the values were obtained:
# [1] = anti-His antibody binders, primary screen, artefact control for SMM control protein annotation, biochemical, small-molecule microarray, 635 nm fluorescence (AID 1128); conditions: anti-His Alexa647 antibody binding, higher = more signal;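 note: score merges feature fluorescence with signal-to-noise for each printed compound spot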
# [2] = tested on: Human papillomavirus type 1a E7 protein (residues 1-88); assay: HPV1a E7 small-molecule binders, primary screen, biochemical, small-molecule microarray, residues 1-88, 635 nm (AID 1129); conditions: small-molecule microarray binding, fluorescence 635 nm; higher = more signal
# [3] = target: Focal adhesion kinase 1 (Homo sapiens) (UniProt Q05397); assay: small-molecule microarray binders of FAK, primary screen, biochemical, 635/667 nm fluorescence, BSA, DTT (AID 1130); conditions: PTK2 binding, 635 nm fluorescence, higher = more signal;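 note: composite of spot emission at 667 nm and signal to noise over triplicate slides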
# [4] = tested on: Fibrinogen (Alexa647-labelled); assay: fibrinogen binders on compound microarrays, profiling panel, artefact control for SMM control-protein annotation, biochemical, small-molecule microarray, 635/667 nm fluorescence (AID 1131); conditions: fibrinogen-A647 binding fluorescence, higher = more signal;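 note: z-score merges 667 nm fluorescence with per-spot signal-to-noise over triplicate slides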
# [5] = target: Follistatin (Homo sapiens) (UniProt P19883); assay: follistatin binders on small-molecule microarrays, primary screen, biochemical, small-molecule microarray, 635/667 nm fluorescence (AID 1132); conditions: FST binding, 635 nm fluorescence, higher = more signal
# [6] = target: Fibroblast growth factor 2 (Homo sapiens) (UniProt P09038); assay: FGF2 binders on small-molecule microarrays, primary screen, biochemical, small-molecule microarray, 635/667 nm fluorescence (AID 1133); conditions: small-molecule microarray binding, FGF2, fluorescence 635/667; higher = more signal
# [7] = mitochondrial membrane potential change in A549 cells, profiling panel, cell-based, JC-1 fluorescence, basal, 24 h, 100 nL (AID 1138); conditions: higher = more signal;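 note: A549 lung adenocarcinoma cells under basal conditions with no added stimulus; test concentration not given here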
# [8] = tested on: Lefty1; assay: Lefty1 binders on small-molecule microarrays, primary screen, biochemical, small-molecule microarray, 635/667 nm fluorescence (AID 1139); conditions: small-molecule microarray binding, fluorescence 635/667; higher = more signal
# [9] = tested on: wheat germ agglutinin (Triticum aestivum), Alexa647-labelled; assay: wheat germ agglutinin binders on compound microarrays, profiling panel, artefact control for SMM control-protein annotation, biochemical, small-molecule microarray, 635/667 nm fluorescence (AID 1140); conditions: WGA-A647 binding, 635 nm fluorescence, higher = more signal;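 note: score merges 667 nm feature emission with signal to noise over triplicate slides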
# [10] = target: Luciferin 4-monooxygenase (Photinus pyralis) (UniProt P08659); assay: firefly luciferase enzyme inhibitors, primary screen, biochemical, luminescence, purified enzyme, 2006 set (AID 1141); conditions: SteadyGlo luminescence, 30 min, higher = more signal, called active from +8 up or from −8 down;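 note: cell-free assay with purified firefly luciferase at 100 ng per well in PBS; test concentration not given here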
# Chain of Luciferin 4-monooxygenase (Photinus pyralis) (P08659 whole entry, looked up): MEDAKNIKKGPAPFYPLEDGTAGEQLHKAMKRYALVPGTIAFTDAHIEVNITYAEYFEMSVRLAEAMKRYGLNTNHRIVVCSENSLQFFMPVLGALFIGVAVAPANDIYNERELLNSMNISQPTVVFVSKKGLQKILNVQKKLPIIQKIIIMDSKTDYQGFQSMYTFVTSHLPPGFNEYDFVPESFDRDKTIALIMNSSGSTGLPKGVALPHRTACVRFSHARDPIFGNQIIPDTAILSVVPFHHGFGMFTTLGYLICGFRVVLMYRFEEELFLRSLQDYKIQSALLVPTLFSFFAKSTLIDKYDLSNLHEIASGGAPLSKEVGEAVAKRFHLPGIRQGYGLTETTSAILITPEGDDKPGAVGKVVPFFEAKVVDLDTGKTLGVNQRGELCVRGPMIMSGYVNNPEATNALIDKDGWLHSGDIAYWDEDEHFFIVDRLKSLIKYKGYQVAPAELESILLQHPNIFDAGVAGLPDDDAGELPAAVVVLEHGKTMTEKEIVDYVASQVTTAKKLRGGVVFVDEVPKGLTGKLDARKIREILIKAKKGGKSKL
# Chain of Follistatin (Homo sapiens) (P19883 whole entry, looked up): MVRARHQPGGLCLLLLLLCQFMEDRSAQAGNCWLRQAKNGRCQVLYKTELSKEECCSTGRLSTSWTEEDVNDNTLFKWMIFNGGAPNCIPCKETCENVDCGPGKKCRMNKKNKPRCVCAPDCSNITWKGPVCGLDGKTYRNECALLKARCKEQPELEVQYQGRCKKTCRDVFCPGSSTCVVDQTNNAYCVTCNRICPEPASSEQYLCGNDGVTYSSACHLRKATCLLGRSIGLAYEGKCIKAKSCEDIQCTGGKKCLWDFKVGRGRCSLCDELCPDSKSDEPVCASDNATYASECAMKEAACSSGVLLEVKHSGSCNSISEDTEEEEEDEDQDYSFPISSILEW
# Chain of Fibroblast growth factor 2 (Homo sapiens) (P09038 whole entry, looked up): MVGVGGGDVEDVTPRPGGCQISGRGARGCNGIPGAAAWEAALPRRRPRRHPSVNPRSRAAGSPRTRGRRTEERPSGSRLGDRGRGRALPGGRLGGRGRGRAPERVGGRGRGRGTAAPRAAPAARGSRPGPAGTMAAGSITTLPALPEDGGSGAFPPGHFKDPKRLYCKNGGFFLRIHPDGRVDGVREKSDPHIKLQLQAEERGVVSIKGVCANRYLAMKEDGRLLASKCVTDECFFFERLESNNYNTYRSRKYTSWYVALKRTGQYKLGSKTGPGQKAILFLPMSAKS
# Chain of Focal adhesion kinase 1 (Homo sapiens) (Q05397 whole entry, looked up): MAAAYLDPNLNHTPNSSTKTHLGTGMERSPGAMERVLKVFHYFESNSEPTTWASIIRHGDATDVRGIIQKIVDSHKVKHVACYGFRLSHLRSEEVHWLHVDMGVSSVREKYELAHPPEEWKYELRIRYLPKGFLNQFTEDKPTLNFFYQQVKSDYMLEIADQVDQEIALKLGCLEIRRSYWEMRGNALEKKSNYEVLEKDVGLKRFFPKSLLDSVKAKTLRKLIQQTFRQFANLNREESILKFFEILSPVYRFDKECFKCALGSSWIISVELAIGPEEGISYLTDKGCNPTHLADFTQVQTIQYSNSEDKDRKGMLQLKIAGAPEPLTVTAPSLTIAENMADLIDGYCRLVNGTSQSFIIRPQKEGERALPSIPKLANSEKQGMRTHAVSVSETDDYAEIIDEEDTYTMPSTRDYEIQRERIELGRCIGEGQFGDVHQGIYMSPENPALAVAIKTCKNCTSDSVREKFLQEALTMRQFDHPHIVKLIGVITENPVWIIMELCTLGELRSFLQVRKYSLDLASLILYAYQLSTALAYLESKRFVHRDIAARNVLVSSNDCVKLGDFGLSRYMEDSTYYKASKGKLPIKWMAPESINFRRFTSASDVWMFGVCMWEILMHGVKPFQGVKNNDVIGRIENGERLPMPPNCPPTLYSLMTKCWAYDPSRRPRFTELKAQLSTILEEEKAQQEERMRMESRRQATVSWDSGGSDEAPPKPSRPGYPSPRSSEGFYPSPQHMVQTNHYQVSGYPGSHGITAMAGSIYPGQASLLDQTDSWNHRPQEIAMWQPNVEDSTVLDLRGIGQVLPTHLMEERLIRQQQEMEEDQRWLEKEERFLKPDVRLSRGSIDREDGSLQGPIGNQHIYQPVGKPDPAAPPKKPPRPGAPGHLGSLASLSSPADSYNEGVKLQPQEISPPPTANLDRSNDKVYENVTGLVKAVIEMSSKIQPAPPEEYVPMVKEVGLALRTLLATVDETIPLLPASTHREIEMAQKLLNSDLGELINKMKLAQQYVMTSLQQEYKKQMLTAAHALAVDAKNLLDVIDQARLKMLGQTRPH
SMILES,composite z-score [1],composite z-score [2],composite z-score [3],composite z-score [4],composite z-score [5],composite z-score [6],z-score [7],composite z-score [8],composite z-score [9],z-score [10]
CC(C)CNC(=O)[C@@]1(C)c2ccccc2C(=O)N(Cc2ccc(OC(F)(F)F)cc2)[C@H]1c1ccc(CO)cc1,0.206,0.325,-0.0752,-0.0439,-0.27,0.192,0.209,-1.43,-0.0416,-1.22 (inactive)
NC(=O)NCC#Cc1ccc2c(c1)[C@]1(C(=O)N2)[C@H](C(=O)N2CCCCCCC2)[C@H]2C(=O)O[C@H](c3ccccc3)[C@H](c3ccccc3)N2[C@@H]1c1ccccc1OCCO,1.03,1.27,2.88,0.743,1.51,0.0779,0.209,1.32,1.59,-0.984 (inactive)
CCN1C(C)=C(C(=O)OC)[C@@H](c2ccccc2)N2C(=O)[C@@]3(C(=O)OC)O[C@@]12[C@@H]1C(=O)N(c2ccccc2)C(=O)[C@@H]13,1.44,0.678,0.231,0.389,0.462,1.51,0.507,1.27,0.238,-0.569 (inactive)
O=C/C=C/c1ccc(/C=C/c2ccccc2)cc1,1.52,-0.483,-0.313,-1.86,0.828,0.168,1.39,-0.134,0.633,-3.83 (inactive)
O=C1OCC=C[C@H]2OC34C=CCN(Cc5ccccc5)C(=O)[C@H]3N(CCCCCO)C(=O)[C@@H]4[C@@H]12 (stereo not given in full),-0.171,-0.614,0.0672,-0.736,-1.14,-1.24,0.0704,-1.09,-1.29,-0.423 (inactive)
[N-]=[N+]=NCc1ccccc1C[C@]1(C(=O)N2CCCCC2)N=C(c2ccc(OCCCO)cc2)O[C@H]1c1ccccc1CN=[N+]=[N-],0.538,1.21,0.652,0.947,1.04,-0.369,-0.0989,0.453,0.59,-1.02 (inactive)
COCCOC(=O)N1C(=O)[C@@]2(c3ccccc31)[C@H](C(=O)N1CCc3cc(OC)c(OC)cc3C1)[C@H]1C(=O)O[C@H](c3ccccc3)[C@H](c3ccccc3)N1[C@@H]2c1ccccc1OCCO,1.86,1.18,0.989,0.938,1.13,0.349,0.679,0.762,1.02,-1.69 (inactive)
C=C[C@H](OC)[C@@H](OC(=O)Nc1ccc(SC)cc1)c1ccc(O)c(F)c1,0.705,0.0378,-0.264,0.756,0.171,0.781,-0.97,-0.0871,0.0251,-3.45 (inactive)
CC(=O)NCCCC[C@@H]1NC(=O)[C@H]2C[C@@H](C(=O)NCCCCCCN(C)C)[C@@H](c3cccc(OCCO)c3)N2C1=O,2.66,1.2,1.15,0.478,1.37,1.33,-0.153,1.57,0.797,-0.805 (inactive)
CC(C)CN1C(=O)[C@@]2(Cc3ccccc31)c1ccccc1C(=O)N(C1CCCCC1)[C@H]2c1ccc(CO)cc1,-1.34,-1.05,-0.133,-1.04,-0.447,-0.914,-0.269,-1.28,-1.14,-0.275 (inactive)
COc1ccc(-c2cc3c(c(-c4ccccc4)n2)[Si](C(C)C)(C(C)C)O[C@H]3c2ccccc2)cn1,-0.614,0.438,-0.142,0.0413,0.758,0.343,0.136,0.506,-0.0707,0.167 (inactive)
CCCN1C(=O)[C@@]2(CCS(=O)(=O)c3ccccc3)N=C(c3ccc(OCCCO)cc3)O[C@H]2c2ccccc21,2.79,1.23,0.494,0.762,1.4,0.961,0.782,0.78,0.46,-0.869 (inactive)
CO[C@@H]1COC(=O)[C@H](C)NC(=O)CC=C[C@@H](C)[C@H](OC)COC(=O)[C@H](C)NC(=O)CC=C[C@H]1C,0.284,0.207,0.0533,0.38,0.614,0.989,1.64,0.59,0.222,-1.57 (inactive)
CO[C@H]1COC(=O)CC=C[C@H](C)[C@@H](OC)COC(=O)CC=C[C@@H]1C,0.245,-1.11,-0.415,-0.706,0.956,1.29,1.35,0.817,-0.991,-1.38 (inactive)
C=CCC1=C[C@H]2[C@H]([C@@H]3C=C[C@]2(CC=C)C(=O)[C@]32CO2)[C@@]2(CO2)C1=O,-0.131,-1.2,-0.263,-0.571,1.45,1.45,1.84,1.58,-0.0818,-1.01 (inactive)
COc1cccc([C@@H]2[C@@H](C)CC[C@H]3C(=O)N4[C@H](c5cccc(OC)c5)[C@@H](C)CC[C@H]4C(=O)N23)c1,0.584,0.276,-0.175,0.817,0.614,0.428,1.55,0.418,0.248,-1.78 (inactive)
CC(C)[Si](OCC[C@H]1O[C@]2(C(=O)N(Cc3ccccc3)c3ccccc32)[C@@H](C)[C@@H]1[Si](C)(C)O)(C(C)C)C(C)C,-0.197,-0.694,0.104,0.618,0.122,-0.206,-0.761,0.218,0.128,-0.183 (inactive)
CCCC=C(CCC)[C@@H](NS(=O)(=O)c1ccc(C(F)(F)F)cc1)c1ccc(-c2ccccc2)cc1,0.826,1.23,0.998,0.694,1.26,-0.0729,1.89,0.565,1.2,2.63 (inactive)
CO[C@H]1COC(=O)[C@H](CCSC)NC(=O)CC=C[C@@H](C)COC(=O)[C@@H](OCc2ccccc2)C=C[C@@H]1C,-0.155,-0.762,-0.36,-1.22,1.18,1.46,0.676,1.63,-1.02,-1.12 (inactive)
CC(C)[Si](OCCCNS(=O)(=O)c1ccc(Br)cc1)(C(C)C)C(C)C,0.479,1.04,0.339,0.348,0.928,0.828,-0.87,0.513,0.622,-1.22 (inactive)
O=C(O)[C@@H]1Cc2c([nH]c3ccccc23)[C@@H](c2ccccc2)N1,0.247,0.299,0.948,0.651,0.607,0.197,0.375,0.244,0.0252,-0.0866 (inactive)
C/C(=N\O)C(=O)NCCCCCNC(=O)OCc1ccccc1,0.443,0.783,0.317,0.825,0.7,0.545,2.02,0.93,0.3,-1.72 (inactive)
COC(=O)c1c(CC[C@@H](CO)NC(=O)N[C@H](Cn2cc(-c3cncn3C)nn2)C(C)C)oc(C(C)=O)c1C(=O)OC,1.15,0.722,-0.205,-0.0397,0.415,1.11,-0.315,0.999,-0.0889,-0.263 (inactive)
